Drawing on PubChem BioAssay (NCI), this text covers growth for 15 compounds.

Each structure is given as a SMILES string. Compounds without any hit were thinned out: in the full panel of roughly 83,000, 20% have a hit.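 Step 1: grow cells in 96-well plates. Step 2: add test compound at a single concentration. Step 3: incubate 48 h. Step 4: record percent growth.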 Values without a mark were called inactive. Activity calls are given as the source filed them. Rule for the calls: active = growth percent below 10; inactive = the rest.

What all share (assay): NCI-60 one-dose screen, 48 h (100 = growth as untreated, 0 = no growth, -100 = all killed)
Holding throughout (conditions): 10 µM unless noted

For assay [1], the system named is NCI-H23 lung.
Assay [2] relates to NCI-H226 lung.
The test system of assay [3] is NCI-H322M lung.
The test system of assay [4] is HOP-62 NSCLC.
Assay [5] concerns NCI-H460 lung.
Assay [6] concerns HOP-92 NSCLC.
Assay [7] relates to NCI-H522 lung.
For assay [8], the system named is A549/ATCC NSCLC.
The subject of assay [9] is 786-0 renal.
Assay [10] relates to COLO 205 colon.
Assay [11] has as its system DU-145 prostate.
The subject of assay [12] is K-562 leukemia.
The subject of assay [13] is MALME-3M melanoma.
Assay [14] concerns MDA-MB-231 breast.
The subject of assay [15] is RXF 393 renal.
For assay [16], the system named is SF-268 CNS.
In assay [17] the test system is SF-295 CNS.
The subject of assay [18] is SF-539 CNS.
In assay [19] the test system is UACC-257 melanoma.
Assay [20] concerns M14 melanoma.

Consider `COc1cc(NS(=O)(=O)c2ccc(N)cc2)ncn1`, for which the growth in [1] was 101%; in assay [2] it was 112%; in [3], 104%; in assay [4], 108%; in assay [5], 110%; in assay [6], 105%. Also, the growth in [7] was 114%; in assay [8] it was 102%; in assay [9], 99.1%; in assay [10] it was 113%; in [11], 118%; in assay [12], 92.9%. In addition, the growth in assay [13] is 97.4%; in [14], 94.7%; in assay [15] it was 112%; in [16], 109%; in assay [17], 102%; in assay [18], 112%. The growth in [19] is 106%; in assay [20], 107%.
Consider `CCCCOc1nc2ccc(Cl)cc2cc1/C=C/C(=O)/C=C/c1ccc(OC)cc1`, for which the growth was 95.9% in assay [1]; 99.6% in assay [2]; 95.6% in [3]; 110% in assay [4]; 98.4% in [5]; 93.4% in assay [6]. Further, the growth in [7] is 77.5%; in assay [8], 92.1%; in [9] it was 110%; in [10], 93.1%; in assay [11], 93.8%; in assay [12] it was 87%. For the same compound, the growth in [13] is 100%; in assay [14] it was 106%; in [15], 119%; in [16], 95.4%; in assay [17], 113%; in [18], 104%. The growth in assay [19] is 89.7%; in assay [20], 66.3%.
Regarding `C=CC(C)(O)CCC1C(=C)CCC2C(C)(C)CCCC12C` (stereo not given), the growth in assay [1] is 94.2%; in assay [2] it was 105%; in assay [3] it was 98.3%; in [4], 102%; in assay [5] it was 112%; in [6] it was 126%. The growth in assay [7] is 72.4%; in assay [8] it was 77.5%; in assay [9], 99.6%; in [10], 123%; in [11], 104%; in [12], 97.9%. The growth in assay [13] was 101%; in [14], 112%; in assay [15] it was 108%; in assay [16], 94.5%; in [17], 99.3%; in [18], 106%. Besides, the growth is 88.1% in assay [19] and 111% in [20].
For the compound `O=C1C(Cl)=C(Nc2ccccc2)C(=O)C(Cl)=C1Nc1ccccc1`, the growth in assay [1] was 106%; in assay [2] it was 103%; in assay [3] it was 120%; in assay [4] it was 113%; in assay [5], 112%; in assay [6], 101%. Further, the growth is 112% in assay [7]; 109% in assay [8]; 109% in [9]; 109% in [10]; 121% in assay [11]; 103% in [12]. Moreover, the growth in assay [13] is 119%; in assay [14], 121%; in assay [15], 116%; in assay [16] it was 105%; in [17], 114%; in [18] it was 106%. Also, the growth in assay [19] was 107%; in assay [20], 113%.
As to `Nc1nc(Cl)cc(NCCCCNc2cc(Cl)nc(N)n2)n1`, the growth in assay [1] was 102%; in [2] it was 109%; in assay [3] it was 87.1%; in [4], 107%; in assay [5], 121%; in assay [6] it was 74.3%. Moreover, the growth in [7] was 83.8%; in assay [8] it was 108%; in [9], 108%; in assay [10], 105%; in [11], 104%; in [12], 101%. Moreover, the growth in assay [13] was 145%; in [14] it was 114%; in [15] it was 123%; in assay [16], 112%; in assay [17] it was 121%; in [18] it was 96.5%. Also, the growth in [19] was 105%; in assay [20] it was 117%.
For `COc1ccc(C(=O)NC(=O)Nc2ccc3c(c2)NC(=O)/C3=C\c2[nH]c(C)c(CCC(=O)O)c2C)c(F)c1`, the growth is 40.4% in assay [1]; 45% in assay [2]; 50.7% in assay [3]; 19.8% in [4]; 17.1% in assay [5]; 83.5% in assay [6]. Moreover, the growth was 26.8% in assay [7]; 7.84% (active) in assay [8]; 31.2% in assay [9]; 37.5% in assay [10]; 42.7% in assay [11]; 23.9% in assay [12]. For the same compound, the growth in assay [13] is 40.6%; in assay [14], 71.5%; in [15], 21.1%; in [16], 35%; in [17] it was 42.7%; in [18] it was -5.86% (active). Moreover, the values for the growth in assay [19] and in [20] were 14.1% and 33.2%, respectively.
On to `COc1ccc2c(c1)C(=O)/C(=C/c1cccc(OCC(=O)c3ccccc3)c1)O2`, for which the growth is 41.4% in assay [1]; 80.9% in assay [2]; 108% in assay [3]; 103% in assay [4]; 93.1% in assay [5]; -58.8% (active) in assay [6]. The growth in assay [7] is -67.7% (active); in assay [8], 105%; in [9] it was 104%; in [10] it was -12.5% (active); in assay [11], 13.5%; in [12] it was -98.3% (active). In addition, the growth in assay [13] was 45.1%; in [14], 67.3%; in assay [15] it was -56.8% (active); in assay [16] it was 36.2%; in assay [17], 91.3%; in assay [18], -14.7% (active). Also, the growth in [19] is 42.9%; in assay [20], 49.8%.
For the compound `COc1cccc(/C=N/C(=S)NC2(C)C3CCC(C3)C2(C)C)c1O` (stereo not given), the growth was 94.7% in assay [1]; 93.1% in [2]; 73.1% in assay [3]; 92% in [4]; 60.2% in assay [5]; 93.3% in assay [6]. For the same compound, the growth is 69.7% in [7]; 74.7% in assay [8]; 88% in assay [9]; 89.6% in [10]; 105% in assay [11]; 79.4% in [12]. The growth in assay [13] was 89.8%; in assay [14] it was 96.2%; in assay [15], 99%; in assay [16] it was 94.7%; in assay [17], 86.1%; in assay [18], 95.3%. The growth in assay [19] is 87%; in assay [20], 64.8%.
Regarding `COc1cc(/C=C2/Oc3cc4occc4c(OC)c3C2=O)ccc1OCC(=O)Nc1ccncc1`, the growth in [1] is 94.1%; in [2] it was 95%; in assay [3] it was 97.3%; in assay [4], 85.7%; in assay [5] it was 104%; in assay [6], 97.4%. For the same compound, the growth in assay [7] was 85.4%; in assay [8] it was 101%; in [9], 101%; in assay [10] it was 107%; in assay [11] it was 112%; in assay [12], 107%. Moreover, the growth in assay [13] was 110%; in [14], 89.9%; in assay [15], 118%; in [16] it was 105%; in assay [17], 107%; in [18] it was 97%. Moreover, the growth in [19] is 104%; in assay [20] it was 98.8%.
Consider `COc1ccc2c(-c3ccc(F)cc3)c(C#N)c(=NC(C)=O)oc2c1`, for which the growth is 53.8% in [1]; 89.6% in assay [2]; 58.2% in assay [3]; 62.8% in assay [4]; 23.3% in [5]; 70.6% in [6]. Also, the growth in [7] is 5.83% (active); in [8], 53.4%; in [9] it was 33.4%; in assay [10], 106%; in assay [11], 49.6%; in [12], 8% (active). Also, the growth in assay [13] is 53.7%; in assay [14], 54.7%; in assay [15] it was 36%; in assay [16], 52.7%; in [17], 37.9%; in assay [18], 28.4%. Moreover, the growth in assay [19] is 72%; in assay [20], 19.8%.
As to `O=C(/C=C/c1ccccc1)Oc1ccc(/C=C/c2cc(OC(=O)/C=C/c3ccccc3)cc(OC(=O)/C=C/c3ccccc3)c2)cc1`, the growth in assay [1] is 102%; in [2] it was 91.4%; in assay [3], 90.6%; in assay [4], 82.9%; in assay [5], 100%; in assay [6] it was 95.8%. For the same compound, the growth in [7] is 77%; in assay [8], 83.9%; in assay [9], 102%; in [10], 97.4%; in assay [11], 104%; in [12], 94.8%. Moreover, the growth was 91.2% in assay [13]; 104% in [14]; 114% in [15]; 99.5% in assay [16]; 101% in assay [17]; 91.8% in assay [18]. The growth in assay [19] is 81.7%; in [20], 100%.
As to `CC1CCC(C(C)C)C(NN)C1` (stereo not given), the growth in assay [1] was 106%; in [2], 88%; in [3], 91.2%; in assay [4], 96%; in assay [5], 108%; in assay [6], 110%. The growth is 70.9% in [7]; 80.6% in assay [8]; 98.8% in [9]; 103% in [10]; 109% in [11]; 92.2% in [12]. Further, the growth in [13] is 112%; in assay [14], 108%; in [15] it was 115%; in assay [16] it was 107%; in assay [17], 107%; in assay [18], 103%. In addition, the growth in assay [19] is 78.6%; in assay [20], 102%.
As to `c1cncc(-c2nc3ccccc3[nH]2)c1`, the growth in assay [1] was 84.4%; in assay [2], 92.7%; in assay [3] it was 101%; in [4] it was 83.2%; in [5], 105%; in assay [6], 103%. Besides, the growth was 99.8% in assay [7]; 93.9% in assay [8]; 107% in [9]; 89.1% in [10]; 112% in assay [11]; 102% in assay [12]. Moreover, the growth in assay [13] was 109%; in assay [14] it was 83.4%; in assay [15] it was 94.6%; in assay [16], 105%; in [17], 118%; in [18], 97.8%. Moreover, the growth in assay [19] was 27.7%; in assay [20] it was 99.7%.
With `OCc1cn(-c2ccc(Cl)cc2)nc1-c1ccc(O)cc1`, the growth in assay [1] is 96.7%; in assay [2], 96.9%; in assay [3], 85.8%; in assay [4], 81.9%; in [5] it was 106%; in assay [6], 136%. In addition, the growth was 71.2% in assay [7]; 90.1% in assay [8]; 93.4% in [9]; 115% in [10]; 97% in assay [11]; 88% in [12]. Further, the growth was 100% in assay [13]; 97.9% in [14]; 107% in assay [15]; 78.6% in assay [16]; 100% in assay [17]; 93.2% in [18]. The figures for the growth in assay [19] and in assay [20] were 108% and 95%, respectively.
For `COc1ccc(Cl)cc1NC(=O)c1cc2c([nH]1)-c1nc(NC(=O)C(C)C)sc1CC2`, the growth is 83.5% in assay [1]; 79.5% in assay [2]; 92.8% in assay [3]; 75.3% in [4]; 106% in assay [5]; 90% in assay [6]. For the same compound, the growth in [7] is 63.7%; in assay [8], 91.1%; in [9], 105%; in assay [10], 102%; in [11] it was 96.2%; in assay [12], 76.4%. For the same compound, the growth in assay [13] was 104%; in assay [14] it was 113%; in [15], 109%; in assay [16], 94.9%; in assay [17], 101%; in assay [18], 26%. Besides, the growth was 92.7% in assay [19] and 101% in assay [20].
